Reference: PubChem BioAssay (NCATS)
Results filed as inconclusive are left out. The source made the active and inactive calls. Calls follow the shape of the dose curve; as a rule, active = well fitted inhibition curve with a large enough effect; inconclusive = small, poorly fitted or top-dose-only effect; inactive = flat fitted curve, though single readings scatter.

Tests used:
PC26 = assay: qHTS profiling for inhibitors of Plasmodium falciparum proliferation (AID 504749); settings: P. falciparum in erythrocytes, SYBR Green DNA, 72 h; series mostly up to 28.7 µM
Procedure, shortened: (§1)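 Fluorescence of SYBR Green-bound parasite DNA, read at 485/535 nm, served as the growth measure. Infected erythrocytes were cultured with compound 72 h; artemisinin (0.29 uM) and DMSO wells defined the normalization range.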

PC49 = assay: as above; settings: P. falciparum in erythrocytes, SYBR Green DNA, 72 h; series mostly up to 28.7 µM
Procedure, shortened: as §1

SC27B = assay: as above; settings: P. falciparum in erythrocytes, SYBR Green DNA, 72 h; series mostly up to 28.7 µM
Procedure, shortened: as §1

TAB109 = assay: as above; settings: P. falciparum in erythrocytes, SYBR Green DNA, 72 h; series mostly up to 28.7 µM
Procedure, shortened: as §1

TAB113 = assay: as above; settings: P. falciparum in erythrocytes, SYBR Green DNA, 72 h; series mostly up to 28.7 µM
Procedure, shortened: as §1

TAB165 = assay: as above; settings: P. falciparum in erythrocytes, SYBR Green DNA, 72 h; series mostly up to 28.7 µM
Procedure, shortened: as §1

W2 = assay: as above; settings: P. falciparum in erythrocytes, SYBR Green DNA, 72 h; series mostly up to 28.7 µM
Procedure, shortened: as §1

CRL-7250 = normal cell line; assay: Cytotoxic Profiling of Annotated Libraries Using Quantitative High-Throughput Screening (AID 1296008); settings: Five cell lines viability, CellTiter-Glo ATP luminescence, 48-72 h; max response: stronger effect = lower value; as to max response: % is scaled to controls: 0 for no effect and ±100 for the full control effect
Procedure, shortened: (§2)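 Compounds were pin-transferred onto cells and incubated 48 or 72 hr at 37 degree Celsius, 95% humidity. CellTiter-Glo was added, plates sat 10 min at room temperature, then ATP-coupled luminescence was imaged as the viability read-out.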

HEK293 = assay: as above; settings: Five cell lines viability, CellTiter-Glo ATP luminescence, 48-72 h; max response: stronger effect = lower value
Procedure, shortened: as §2

HaCat = assay: as above; settings: Five cell lines viability, CellTiter-Glo ATP luminescence, 48-72 h; max response: stronger effect = lower value
Procedure, shortened: as §2
Also: nearly all actives have a fitted effect of over 60% in size.
Potency is read from the fitted curve at half-maximal effect.

O=C1C(CCS(=O)c2ccccc2)C(=O)N(c2ccccc2)N1c1ccccc1 (stereo not given)
inactive: Potency (PC26) | Potency (PC49) | Potency (SC27B) | Potency (TAB109) | Potency (TAB113) | Potency (TAB165) | Potency (W2) | max response (CRL-7250) -1.85% | max response (HEK293) -3.91% | outcome (HaCat)

CC1(COc2ccc(CC3SC(=O)NC3=O)cc2)CCCCC1 (stereo not given)
inactive: Potency (PC26) | Potency (PC49) | Potency (SC27B) | Potency (TAB109) | Potency (TAB113) | Potency (TAB165) | Potency (W2) | outcome (CRL-7250) | max response (HEK293) 0.676% | outcome (HaCat)

CC(C)Nc1cccnc1N1CCN(C(=O)c2cc3cc(NS(C)(=O)=O)ccc3[nH]2)CC1
inactive: Potency (PC26) | Potency (PC49) | Potency (SC27B) | Potency (TAB109) | Potency (TAB113) | Potency (TAB165) | outcome (CRL-7250) | max response (HEK293) -14.8% | max response (HaCat) 0.0011%
active: Potency (W2) 9.53 µM

CC(=O)Nc1ccc(OCC(O)CNC(C)C)cc1 (stereo not given)
inactive: Potency (PC26) | Potency (PC49) | Potency (SC27B) | Potency (TAB109) | Potency (TAB113) | Potency (TAB165) | Potency (W2) | max response (CRL-7250) -5.23% | max response (HEK293) 4.87% | outcome (HaCat)

C=CCN1CCc2nc(N)sc2CC1
inactive: Potency (PC26) | Potency (PC49) | Potency (SC27B) | Potency (TAB109) | Potency (TAB113) | Potency (TAB165) | Potency (W2) | max response (CRL-7250) -5.69% | max response (HEK293) 0.777% | max response (HaCat) -12.6%

CCCN(CCC)S(=O)(=O)c1ccc(C(=O)O)cc1
active: Potency (HaCat) 18.8 µM
inactive: Potency (PC26) | Potency (PC49) | Potency (SC27B) | Potency (TAB109) | Potency (TAB113) | Potency (TAB165) | Potency (W2) | max response (CRL-7250) -3.77% | max response (HEK293) 3.98%

NS(=O)(=O)Cc1noc2ccccc12
inactive: Potency (PC26) | Potency (PC49) | Potency (SC27B) | Potency (TAB109) | Potency (TAB113) | Potency (TAB165) | Potency (W2) | max response (CRL-7250) 0.547% | max response (HEK293) -4.5% | max response (HaCat) 1.67%

Cl/C(=C\n1cncn1)c1ccc(Cl)cc1Cl
inactive: Potency (PC26) | Potency (PC49) | Potency (SC27B) | Potency (TAB109) | Potency (TAB113) | Potency (TAB165) | Potency (W2) | outcome (CRL-7250) | max response (HEK293) -2.88% | max response (HaCat) -4.78%

CC(=O)NC(=O)c1ccccc1O
inactive: Potency (PC26) | Potency (PC49) | Potency (SC27B) | Potency (TAB109) | Potency (TAB113) | Potency (TAB165) | Potency (W2) | max response (CRL-7250) -3.82% | max response (HEK293) -1.84% | max response (HaCat) -6.77%

CCOC(=O)Nc1ccc2c(c1)N(C(=O)CCN1CCOCC1)c1ccccc1S2
inactive: Potency (PC26) | Potency (PC49) | Potency (SC27B) | Potency (TAB109) | Potency (TAB113) | Potency (TAB165) | Potency (W2) | max response (CRL-7250) -6.24% | max response (HEK293) -28.3% | max response (HaCat) -10.7%

NS(=O)(=O)c1ccc(Cl)c(S(N)(=O)=O)c1
inactive: Potency (PC26) | Potency (PC49) | Potency (SC27B) | Potency (TAB109) | Potency (TAB113) | Potency (TAB165) | Potency (W2) | max response (CRL-7250) -4.09% | outcome (HEK293) | max response (HaCat) -3.23%

CC(C)Cn1cnc2c1c(=O)n(C)c(=O)n2C
inactive: Potency (PC26) | Potency (PC49) | Potency (SC27B) | Potency (TAB109) | Potency (TAB113) | Potency (TAB165) | Potency (W2) | outcome (CRL-7250) | max response (HEK293) -0.637% | max response (HaCat) -0.147%

CC[C@H](c1ccc(O)cc1)[C@@H](CC)c1ccc(O)cc1
inactive: Potency (PC26) | Potency (PC49) | Potency (SC27B) | Potency (TAB109) | Potency (TAB113) | Potency (TAB165) | Potency (W2) | max response (CRL-7250) 3.93% | max response (HEK293) -17.5% | max response (HaCat) 0.0962%

COc1cc(N)c(Cl)cc1C(=O)NC1CCN(Cc2ccccc2)CC1
inactive: Potency (PC49) | Potency (SC27B) | Potency (TAB109) | Potency (TAB113) | outcome (CRL-7250) | max response (HEK293) -8.36% | max response (HaCat) 1.83%

c1ccc(CC2=NCCN2)cc1
inactive: Potency (PC26) | Potency (PC49) | Potency (SC27B) | Potency (TAB109) | Potency (TAB113) | Potency (TAB165) | Potency (W2) | max response (CRL-7250) 1.69% | max response (HEK293) -22.9% | max response (HaCat) -10.1%

O=C(O)c1ccc(S(=O)(=O)N(Cl)Cl)cc1
inactive: Potency (PC26) | Potency (PC49) | Potency (SC27B) | Potency (TAB109) | Potency (TAB113) | Potency (TAB165) | Potency (W2) | max response (CRL-7250) 3.6% | max response (HEK293) 3.96% | max response (HaCat) -0.853%

CCCCCCCCCCCCCCCC(=O)O
inactive: Potency (PC26) | Potency (PC49) | Potency (SC27B) | Potency (TAB109) | Potency (TAB113) | Potency (TAB165) | Potency (W2) | max response (CRL-7250) -4.95% | max response (HEK293) -5.26% | max response (HaCat) -1.81%

O=C(Oc1cccc2cccnc12)c1ccccc1
inactive: Potency (PC49) | Potency (SC27B) | Potency (TAB109) | Potency (TAB113) | Potency (TAB165) | max response (CRL-7250) -27.3% | max response (HEK293) -102% | max response (HaCat) -16.2%
